Screens (PubChem BioAssay)
aSyn UTR act – Activators via SNCA 5'UTR binding, MLPCN | alpha-synuclein 5'UTR reporter, activators screen | actives 7.1% (n = 300,000) | activity score, % (tested at 7.5 µM), hits read low | AID 1814, 2009; in the data active = activity score below about -60%
Hits are given with their value; - = inactive. These entries were drawn from the full list.

SMILES	aSyn UTR act
COc1ccc(C(=O)NC2=Nc3ccccc3N=C(C)C2c2ccccc2)cc1 (centres undefined)	-228
O=C(Nc1nnc(-c2ccccc2)o1)NC1CCCCC1	-80
CCOC(=O)N1CCN(c2ncnc3c2cnn3-c2ccc(Cl)cc2)CC1	-86
CC(=O)N/C(N)=N/c1nc2cc(C)ccc2o1	-63
Cc1ccccc1OCC(=O)Nc1cccc(N(C)S(C)(=O)=O)c1	-62
O=S(=O)(Nc1ccc2c(c1)OCCO2)c1cccs1	-90.6
O=C1C2C3C=CC(CO)(O3)C2C(=O)N1c1ccc(-c2ccccc2)cc1 (centres undefined)	-85
c1ccc(COc2ccc(-c3csnn3)cc2)cc1	-185.2
CCCC1=Nc2cc(C(=O)NCCCOCC)ccc2Sc2ccccc21	-
CCCCOc1ccc(CSc2nc(C)[nH]c2[N+](=O)[O-])cc1[N+](=O)[O-]	-65
CN1CCN(c2ccc(NC(=S)NC(=O)c3cccc4c(Cl)cccc34)cc2)CC1	-128
O=[N+]([O-])c1cccc(/C=N/N2CCN(c3ccccn3)CC2)c1	-99
Cc1ccnc(NC(=O)/C=C/c2cccs2)c1	-77
Cc1occc1C(=O)N/N=C/C=C/c1ccccc1	-138
O=C(/C=C/c1ccccc1)c1ccc2c3c(cccc13)CC2	-86.5
Cc1nc2cc(C(=O)O)ccc2s1	-177
O=C(Nc1ccccc1Br)c1cc(=O)c2ccccc2o1	-184
CCCOc1ccc(/C=N/Nc2ccccn2)cc1OC	-177
CC(=O)c1ccc(OCc2cc(C(=O)NC(C)CCn3cccn3)no2)cc1 (centres undefined)	-164
CC/C(=N/NC(=O)c1ccccc1)c1ccc(OCCN2CCOCC2)cc1	-103
Brc1ccc(-c2noc(CCc3ccccc3)n2)cc1	-84
Cc1ccc2c(c1)COc1c3ccc(C(=O)NC(C)C)cc3nn1-2	-204
CCCCn1c(=O)[nH]c(=O)c2c1nc(Cn1ncc(Cl)c(Cl)c1=O)n2CCC	-106.0
CCOc1ccc2nc(N3CCCC(C(=O)N4CCN(CC)CC4)C3)sc2c1 (centres undefined)	-96
COc1ccccc1NC(=O)Nc1ccc(F)c(F)c1	-66
SMILES	aSyn UTR act
COc1ccc2cc(C(=O)N3CCN(C)CC3)[nH]c2c1	-153.6
CC1CCc2c(sc3ncn(CCO)c(=O)c23)C1 (centres undefined)	-116
COc1ccccc1Nc1nc(-c2cccnc2)cs1	-110
O=C(c1cnn(-c2nc3ccccc3s2)c1)c1ccccc1O	-117
S=C(Nc1ccccc1)c1ccccn1	-165
COc1cc(O)oc1C=Nc1ccc(C(F)(F)F)cc1	-89.1
O=C(N/N=C/c1c[nH]c2ccccc12)c1cc(-c2ccccc2)n[nH]1	-72
COc1cccc(C(=O)Nc2nc(C)cs2)c1	-141.7
Cn1nc(CC(=O)Nc2ccc(N3CCN(C(=O)OC(C)(C)C)CC3)cc2)c2ccccc2c1=O	-
CCOC(=O)c1cc(-c2ccc(/C=C3/C(=O)N(c4ccc(C(=O)O)cc4)N=C3C)o2)ccc1Cl	-75.5
O=Cc1[nH]c2ccccc2c1N(C(=O)CCl)c1ccc([N+](=O)[O-])cc1	-
COc1ccccc1C(=O)NNC(=O)c1cccc([N+](=O)[O-])c1	-62
O=C(Nc1ccccc1)OCCOc1ccccc1	-143
Clc1ccc(OCc2cn3ccccc3n2)c2ncccc12	-158
CO/N=C/C(=N\Nc1ccc(OC)cc1)C(=O)c1ccc(OC)cc1	-71.0
O=C(Nc1nc2cc3c(cc2s1)OCCO3)c1ccc([N+](=O)[O-])o1	-301.1
CCOc1cc2c3c(c1)C(C)=CC(C)(C)N3C(=O)C2=O	-74
CC(/C=N/NC(=O)c1cnccn1)=C\c1ccco1	-116.7
CCOC(=O)c1ccc(Nc2nc(-c3cccnc3)nc3ccccc23)cc1	-103
CCOC(=O)C1CCN(C(=O)CCCOc2ccccc2)CC1	-121
Cc1cc(C)c2c(N)c(C(=O)N/N=C/c3ccccc3)sc2n1	-108
Cc1ccc2nc(-c3ccc(S(=O)(=O)N4CCCCC4)cc3)cn2c1	-81
Cc1ccc(/C=C2\SC(=S)N(CCCC(=O)Nc3cccnc3)C2=O)cc1	-
Cn1cccc1-c1cc(C(=O)N/N=C/c2cc(Br)ccc2O)[nH]n1	-
O=C(Nc1nc(-c2ccc(Cl)s2)cs1)c1ccco1	-203
SMILES	aSyn UTR act
Cc1cccc2cc3c(N)c(C#N)sc3nc12	-
CN(C)c1ccc(/C=N/NC(=O)c2ccnn2C)cc1	-110
O=C1/C(=C/c2ccc(O)c(O)c2)SC(=S)N1Nc1ccccc1	-146.2
COc1ccc(NC(=O)C/C(C)=N/NC(=O)c2ccccn2)c(OC)c1	-107.4
Cc1cc(C)c(C#N)c(SCC(=O)Nc2ccccc2C(N)=O)n1	-64
COc1cc2oc(-c3ccc(O)cc3)cc(=O)c2c(O)c1OC	-73.4
Nc1nonc1-n1nnc(C(=O)N/N=C/c2ccc(OCc3ccccc3F)cc2)c1CN1CCCCC1	-111
COc1cn(-c2ccccc2)nc1C(=O)Nc1ccc(C)cc1	-90
